PfHsp90 yeast 2 – growth inhibition of PfHsp90-expressing yeast, primary screen, antimalarial PfHsp90 inhibitor project, S. cerevisiae, BacTiter-Glo luminescence, single point, set 2 | BacTiter-Glo ATP, 48 h; yeast lacking PDR1 and PDR3 efflux regulators | inhibition, % at 9.4 µM | AID 504621, 2011 | hit rate 0.32% among 310,000;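 active = every replicate shows inhibition above about 80%, whatever the replicate mean, limit read from the data; inconclusive = mean inhibition reaches the set limit but some replicate falls short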;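 note: 0% = DMSO neutral controls and 100% = 20 µM radicicol positive controls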
SKKanGAS inh – S. pyogenes SKKanGAS growth inhibitors in kanamycin, primary screen, streptokinase expression inhibitor project, SKKanGAS strain, BacTiter-Glo luminescence; 6 h; hit rate 1.3% among 300,000; inhibition, % at 7.5 µM;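 active = mean replicate score, as percent of positive control median, at least 50; inconclusive = mean below 50 but one replicate at or above 50; inactive = mean and every replicate below 50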;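 note: strain carries kanamycin resistance gene driven by streptokinase promoter and grows in 40 µg/ml kanamycin; loss of luminescence reflects streptokinase promoter inhibition or plain growth inhibition; 0% = median of DMSO wells and 100% = positive control at its reference dose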
tim23-1 inh – growth inhibitors of tim23-1 mutant yeast, primary screen, luminescence, uHTS; S. cerevisiae tim23-1 growth, BacTiter-Glo luminescence, 24 h; inhibition, % at 20 µM; hit rate 1.3% among 330,000; AID 463212, 2010;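 active = growth inhibition of the mutant yeast at or above 50%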;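 note: temperature-sensitive mutant grown at 25 °C; plate controls were DMSO-treated mutant yeast for no effect and medium wells lacking yeast for full effect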
TIM10 inh – growth inhibitors of isogenic TIM10 control yeast, primary screen, counter-screen for tim10-1 yeast inhibitor project, luminescence, uHTS; inhibition, % at 10 µM; S. cerevisiae TIM10 strain growth, BacTiter-Glo luminescence, 24 h; hit rate 1.4% among 330,000;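 active = inhibition of 40% or more at the single tested concentration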;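 note: wild-type TIM10 isogenic control strain grown at permissive 25 °C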
V-ATPase pHluor – regulators of yeast V-ATPase proton pumping, primary screen, pHLuorin cytosolic pH fluorescence; S. cerevisiae; response, % at 10 µM; hit rate 0.37% among 350,000; in the data active = response mostly above about 7.3%, no sharp cut-off; inactive = mostly below about 5.4%; note: actives read high
tim10-1 inh – growth inhibitors of tim10-1 mutant yeast, primary screen, luminescence, uHTS | S. cerevisiae tim10-1 ts strain growth, BacTiter-Glo, 24 h | inhibition, % at 20 µM | hit rate 2.2% among 330,000 | AID 463190, 2010;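 active = inhibition of at least 40%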;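 note: mutant grown at 25 °C; 0% = DMSO wells with yeast and 100% = wells holding no yeast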
VATPase regulator – yeast V-ATPase proton pumping modulators, confirmation, S. cerevisiae, pH-sensitive GFP, second cherry-pick; shares compounds with V-ATPase pHluor; S. cerevisiae pHLuorin cytosolic pH, V-ATPase proton transport; response, % at 10 µM; hit rate 2% among 980; AID 602197, 2012; in the data active = response above about 24%;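 note: plate controls were vehicle wells for no effect and positive control wells for full effect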
An asterisk follows results filed as active; ? = inconclusive; . = no result shown. Shown are actives, neighbours in structure and some others; about 4.6% of the full set was active somewhere.

SMILES	PfHsp90 yeast 2	SKKanGAS inh	tim23-1 inh	TIM10 inh	V-ATPase pHluor	tim10-1 inh	VATPase regulator
COc1ccc(C2NC(c3ccc(OC)c(OC)c3OC)C(C)C(=O)C2C)c(OC)c1OC (stereo not drawn)	-13	1	13	17	-3	9	.
CCNC(=O)CC1SC(=Nc2ccc(C)c([N+](=O)[O-])c2)N(C)C1=O (stereo not drawn)	.	-13	3	-6	0	12	.
CCc1[nH]nc2c1C(c1ccc(C)o1)C(C#N)=C(N)O2 (stereo not drawn)	.	-3	-2	-3	-3	-2	.
COCC(C)n1c(C)cc(C(=O)COC(=O)c2cc(=O)[nH]c3ccccc23)c1C (stereo not drawn)	-7	.	13	15	-3	4	.
COc1cc2c(=O)c(-c3ccc(O)cc3)coc2cc1OC1OC(CO)C(O)C(O)C1O (stereo not drawn)	-5	-2	7	10	9.6*	3	4
Cc1cc(C)c2c(c1)/C(=c1/sc3n(c1=O)CN(c1ccccc1)CN=3)C(=O)N2	-18	-7	15	-3	4	1	.
CC(=O)Nc1c(Cl)c2c(c(Cl)c1Br)-c1ccc(Cl)cc1C2	-10	.	.	.	1	.	.
Cc1ccc(NS(=O)(=O)c2cccc(C(=O)N3CCCCCCC3)c2)cc1	-13	0	10	-1	11*	13	-1
CC(C)(C)C(=O)N1CCN(c2ccc(NC(=O)c3ccc([N+](=O)[O-])o3)cc2)CC1	-80	-1	40	22	-2	32	.
Cn1nnnc1SCc1cc(=O)n2ccsc2n1	4	14	-8	2	-1	-11	.
Nc1nnc(SCCCC(=O)c2ccc(F)cc2)s1	-13	7	7	4	0	9	-4
Clc1ccccc1OCCCOc1cccc2cccnc12	10	46	36	13	12*	13	20
CC(C)(C)C(=O)Nc1ccc(S(=O)(=O)N2CCCC2)cc1	13	17	17	1	8.5*	11	0
CC(=O)Nc1nc(N2C(=O)c3ccccc3C2=O)n(-c2ccccc2)n1	9	-1	21	1	7.0*	17	-1
O=C(NC(=S)Nc1ccccc1)c1cccs1	-11	1	38	1	1	19	.
CN(C(=O)c1cc(-n2cnnc2)ccc1Cl)c1ccccc1	1	2	1	-2	1	0	.
CCN1/C(=C/C=C/C=C/C=C/c2sc3ccccc3[n+]2CC)Sc2ccccc21	2	23	9	21	-4	19	.
CC(C)C[C@H](NC(=O)OC(C)(C)C)C(=O)N[C@@H](CO)[C@H](O)[C@@H]1C[C@@H]1C(=O)NC1CCCCC1	-3	2	7	9	26*	8	2
O=C(c1cc(COc2c(F)cccc2F)on1)N1CCC(c2ccccc2Cl)C1 (stereo not drawn)	-8	-14	16	5	3	20	.
CCCOc1ccc(N2C(=O)CC(SCC(N)C(=O)OCC)C2=O)cc1 (stereo not drawn)	11	0	3	4	4	5	.
c1ccc(Cn2nnnc2CN2CCN(Cc3ccc4c(c3)OCO4)CC2)cc1	1	-4	-7	-3	6.8*	-6	1
Cc1ccc(NC2OC(C(O)CO)C(O)C2O)cc1[N+](=O)[O-] (stereo not drawn)	-20	-3	-8	-5	36*	0	-4
Cc1ccc(-n2c3c(cc(C(=O)NCCCN4CCOCC4)c2=O)C(=O)CC(C)(C)C3)cc1	-1	1	26	19	11*	21	0
O=C(NCC1CCCO1)c1ccc2c(c1)N(Cc1ccc(Cl)cc1)CCS2 (stereo not drawn)	.	.	.	.	1	.	.
CC1=CC(=O)Nc2ncccc2O1	.	.	.	.	-1	.	.
SMILES	PfHsp90 yeast 2	SKKanGAS inh	tim23-1 inh	TIM10 inh	V-ATPase pHluor	tim10-1 inh	VATPase regulator
CS(=O)(=O)N1Cc2ccccc2CC1C(=O)OCC(=O)NCc1ccccc1 (stereo not drawn)	.	.	4	-3	-2	-9	.
O=C(C1CCN(c2nc(-c3ccccc3)nc3c2CCC3)CC1)N1CCC(O)CC1	11	-3	2	5	11*	2	-1
Cc1cccc(N(C)S(=O)(=O)c2csc(C(N)=O)c2)c1	-1	0	9	4	-2	24	.
CCOC(=O)CN1CCC(c2cc(-c3ccc(Cl)cc3)n[nH]2)CC1	27	4	19	-9	4	19	.
O=C(Nc1ccc([N+](=O)[O-])cc1)c1ccccc1F	4	-3	19	-22	15*	19	2
ClCc1ncc(-c2ccc(Cl)cc2)o1	4	-18	22	-9	-1	7	.
COC(=O)C1CCc2c(ccc3c2CCCC3)C1=O (stereo not drawn)	0	.	.	.	-1	.	.
Cc1cc(C)cc(OCCCn2ccnc2)c1	-9	3	5	-5	9.0*	-13	-3
CCc1cc(-c2cnnn2Cc2ccc3ccccc3c2)ccc1-c1cn(CC(C)C)nn1	.	.	.	.	7.2*	.	1
CC(=O)c1c(C)[nH]c(C(=O)NCc2cccc(Cl)c2)c1C	3	-2	17	21	9.6*	24	-2
Cc1nc(NC(=O)c2c(-c3ccccc3Cl)noc2C)sc1C	14	1	38	14	13*	18	4
O=S(=O)(c1ccc(N2CCOCC2)c(Cl)c1)N1CCOCC1	51	4	13	-11	-1	32	.
CCc1ccccc1NS(=O)(=O)c1ccc(SC)cc1	-25	0	6	-3	8	25	.
CC1CCN(c2nc(-c3ccc(F)cc3)cc(C(F)(F)F)n2)CC1	3	?	-16	-13	8.6*	-1	2
COCc1nc2sc(C)c(C)c2c(=O)[nH]1	0	14	9	-2	12*	12	1
CCOC(=O)C1CCCN(c2c(NCCCN3CCCC(C)C3)c(=O)c2=O)C1 (stereo not drawn)	6	2	9	-13	13*	6	-1
Cc1ccc(CCNS(=O)(=O)c2cc3c(cc2C)n(C)c(=O)c(=O)n3C)cc1	-11	-4	15	-10	10*	4	2
Cc1ccccc1S(=O)(=O)Cc1ccc(C(=O)NCCCN2CCN(C)CC2)o1	-55	2	-7	-25	7.6*	6	1
O=C(Cc1cccc(NC(=O)C2CCCN(C(=O)C3CCCCC3)C2)c1)Nc1cccc(C(=O)N2CCCC2)c1 (stereo not drawn)	3	.	5	0	2	-2	.
Cc1cc(NC(=O)C(C)SCC(=O)Nc2ccccc2C(C)(C)C)no1 (stereo not drawn)	18	5	21	10	9.9*	16	-4
CC1CCc2c(sc3ncn(Cc4ccc(C(=O)O)cc4)c(=O)c23)C1 (stereo not drawn)	9	1	15	1	6.6*	16	3
